Inconclusive results are not listed. A number with no mark means an inactive call. Calls follow the shape of the dose curve; as a rule, active = well fitted activation curve with a large enough effect; inconclusive = small, poorly fitted or top-dose-only effect; inactive = flat fitted curve, though single readings scatter.
assay: Validation screen for small molecules that induce DNA re-replication in SW480 colon adenocarcinoma cells (AID 504364); settings: DNA re-replication phenotype (high-content imaging); series mostly up to 46.1 µM; activity (re-replication induction): at the top concentration; also: 0% is about no effect
Description: H Molecular Libraries Probe Production Network [MLPCN]
NIH Chemical Genomics Center [NCGC]
Assay Provider: Melvin DePamphilis, NICHD, NIH
Eukaryotic cells normally restrict genome duplication to once per cell division. When this process is aberrant, DNA re-replication occurs when cells reinitiate DNA replication before the first round of replication is complete. DNA re-replication induces the DNA damage response, arrests cell proliferation, and triggers apoptosis. The cell cycle components cyclin A, Cdt-1, Cdc6 and geminin are critical regulators of this process and their misregulation results in DNA re-replication in normal and cancer cells. To identify compounds that induce re-replication in normal cells, an image-based assay was used to measure DNA content of nuclei, as detected by the fluorescent DNA binding dye, Hoechst. Cell nuclei were imaged by a fluorescence scanning plate imager and compounds that induce DNA re-replication were identified by the increase of nuclei with elevated fluorescence intensity.#
For screening, 250 cells in 5 uL/well were dispensed into black clear 1536-well plates (Aurora) using a solenoid-based dispenser. Following transfer of 23 nL compound or DMSO vehicle by a pin tool, the plates were incubated 48 hr at 37 C and 5% CO2. After addition of 1 uL/well Hoescht stain, the plates were incubated 40 min at 37 C, 5% CO2 and total intensity of fluorescent objects (nuclei) were enumerated by an Acumen Explorer Ex3 (TTP LabTech) fluorescence scanning plate imager (405 nm excitation, 500-530 nm emission).
Keywords: NIH Roadmap, MLPCN, MLI, MLSMR, qHTS, NCGC, DNA replication, cancer

SMILES	activity (re-replication induction)
CNC(=O)[C@H]1O[C@@H](n2cnc3c(NCc4cccc(I)c4)ncnc32)[C@H](O)[C@H]1O	-0.284%
NC(=S)c1ccc[n+]([C@@H]2O[C@@H](COP(=O)([O-])OP(=O)(O)OC[C@H]3O[C@@H](n4cnc5c(N)ncnc54)[C@H](OP(=O)(O)O)[C@H]3O)C(O)C2O)c1 (stereo not given in full)	7.79%
N=C1Sc2ccccc2C2=NCCCN12	4%
CC(O)[C@@H](O)[C@H]1CNc2nc(N)[nH]c(=O)c2N1 (stereo not given in full)	-20.2%
OC[C@H]1O[C@@H](n2cnc3c(N[C@H]4CC5CCC4C5)ncnc32)[C@H](O)[C@@H]1O (stereo not given in full)	-8.59%
CC(=O)NCCc1ccc(O)c(O)c1	-3.93%
NCCC(=O)NCCc1cnc[nH]1	1.06%
Nc1nc2c(nc(Br)n2C2O[C@H]3COP(=O)(O)O[C@@H]3C2O)c(=O)[nH]1 (stereo not given in full)	0.992%
CSc1nc(N)c2ncn([C@@H]3O[C@H](COP(=O)(O)OP(=O)(O)O)[C@H](O)[C@H]3O)c2n1	-5.02%
CN1C[C@H](C(=O)N[C@]2(C)O[C@@]3(O)C4CCCN4C(=O)[C@H](Cc4ccccc4)N3C2=O)C[C@@H]2c3cccc4[nH]cc(c34)C[C@H]21 (stereo not given in full)	8.98%
COc1cc(=O)n(C)c2c(OCC(O)C(C)(C)O)cccc12 (stereo not given)	-5.56%
COc1ccc(CCNC[C@@H](O)c2ccc(O)cc2)cc1OC	1.76%
CC(C)C1NC(=O)[C@H](CCCCN)NC(=O)[C@@H](Cc2c[nH]c3ccccc23)NC(=O)[C@H](Cc2ccc(O)cc2)NC(=O)[C@H](C)N(C)C(=O)[C@H](Cc2ccccc2)NC1=O (stereo not given in full)	-3.29%
CSc1nc(N)c2ncn([C@@H]3O[C@H](COP(=O)(O)OP(=O)(O)OP(=O)(O)O)[C@H](O)[C@H]3O)c2n1	-6.44%
CN1C2CC(OC(=O)C(CO)c3ccccc3)CC1C1OC12 (stereo not given)	-3.42%
COC(=O)c1c(-c2cc(OC)c(OC)c(OC)c2)c2ccc(OCc3ccccn3)cc2c(=O)n1-c1ccc(N)cc1	7.14%
OC[C@H]1O[C@@H](n2cnc3c(NCCc4ccccc4)ncnc32)[C@H](O)[C@H]1O	-0.519%
Cc1cn([C@H]2C[C@@H](N=[N+]=[N-])[C@@H](CO)O2)c(=O)[nH]c1=O	-3.7%
O=[N+]([O-])c1ccc(CSc2ncnc3c2ncn3[C@@H]2O[C@H](CO)[C@H](O)[C@H]2O)cc1	-9.48%
CC(=O)[C@@]1(O)CC[C@H]2C3CCC4=CC(=O)CC[C@]4(C)C3CC[C@@]21C (stereo not given in full)	-6.85%

SMILES	activity (re-replication induction)
CCCCCCCCCCCCCCC/C=C/[C@@H](O)[C@H](NC(=O)CCCCCCCCCCCCC)OC (tested in a mixture with another compound)	-10.4%
O=C(O)CC[C@H](NC(=O)c1ccccc1C(=O)O)C(=O)O	-11.2%
CN1C(=O)CCC1c1cccnc1 (stereo not given)	-5.41%
C[C@]12C=CC(=O)C=C1CCC1C2=CC[C@]2(C)[C@@H](C(=O)CN3CCN(c4cc(N5CCCC5)nc(N5CCCC5)n4)CC3)CC[C@@H]12 (stereo not given in full)	26.4%
Nc1nc(Nc2ccccc2)nc2c1ncn2[C@@H]1O[C@H](CO)[C@H](O)[C@H]1O	-5.91%
N[C@H](Cc1ccc(O)c(O)c1)C(=O)O	1.44%
O=C(Cc1ccc(Cl)c(Cl)c1)OCCN1CCCC1	-3.6%
NC(=NCCC[C@H](N)C(=O)O)NO	0.169%
CNc1ncnc2c1ncn2[C@@H]1O[C@H](CO)[C@H](O)[C@H]1O	-15.1%
CN1CCc2cc(Cl)c(O)cc2C(c2ccccc2)C1 (stereo not given)	-15.3%
NC(=S)NCCCC(N)C(=O)O (stereo not given)	-0.337%
Nc1ncnc2c1nc(Sc1ccc(Cl)cc1)n2[C@H]1O[C@@H]2COP(=O)(O)O[C@H]2[C@@H]1O	-4.95%
Nc1ncnc2c1ncn2[C@@H]1O[C@H](C(=O)NC2CC2)[C@H](O)[C@H]1O	-6.86%
CNC(=O)[C@H]1O[C@@H](n2cnc3c(NCc4ccc(N)cc4)ncnc32)[C@H](O)[C@H]1O	-0.2%
CC(C)(C)[C@]1(O)CCN2CC3c4ccccc4CCc4cccc(c43)[C@@H]2C1 (stereo not given in full)	11%
Nc1nc(SCc2ccc([N+](=O)[O-])cc2)c2ncn([C@@H]3O[C@H](CO)[C@H](O)[C@H]3O)c2n1	-9.47%
CCCC(=O)NCCc1c2n(c3ccc(OC)cc13)Cc1ccccc1-2	-0.601%
CC(=O)O[C@H]1C[C@@H]2CCC3C(CC[C@@]4(C)[C@H]3C[C@H]([N+]3(C)CCCCC3)[C@@H]4OC(C)=O)[C@@]2(C)C[C@@H]1[N+]1(C)CCCCC1 (stereo not given in full)	-5.72%
N.N.N.N.N.N.N.N.N.N.N.N.N.N.O.O.[Cl-].[Cl-].[Cl-].[Cl-].[Cl-].[Cl-].[Ru].[Ru].[Ru]	-8.18%
C[C@H]1CC2[C@@H]3CCC4=CC(=O)C=C[C@]4(C)[C@@]3(Cl)[C@@H](O)C[C@]2(C)[C@@]1(O)C(=O)CO (stereo not given in full)	1.5%

— PubChem BioAssay (NCATS)
